Outcome and AC50 data for 4 compounds are collected here from PubChem BioAssay (EPA / NIEHS).

Experiment [1] in a line: ATG_CRE_CIS: Attagene CIS-FACTORIAL HepG2 Assay for human cAMP Responsive Element (CRE) binding protein 3 (AID 2282926). Particulars: HepG2 CRE cis-reporter, Attagene multiplexed mRNA; actives raise or lower the signal. Put shortly: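 Readout: fluorescently labelled reporter transcripts resolved by capillary electrophoresis after RT-PCR, taken 24 h post-dosing in transfected HepG2. Endogenous transcription factor activity drives each cis-element reporter; gain or loss of signal fitted relative to DMSO control.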

Experiment [2] has as its target CCAAT/enhancer-binding protein beta (Homo sapiens) (UniProt P17676). Kind of experiment: ATG_C_EBP_CIS: Attagene CIS-FACTORIAL HepG2 Assay for human CCAAT/Enhancer Binding Protein (C/EBP) beta (AID 2282927). As to conditions: HepG2 Attagene cis-factorial transcription factor reporter; actives raise or lower the signal. Put shortly: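 RT-PCR/capillary electrophoresis fluorescence of reporter mRNA, 24 h post-dose, in HepG2 cells carrying transfected cis-promoter reporter units. Bidirectional curve fitting against DMSO baseline captures gain or loss of signal.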

Experiment [3] can be described thus: ATG_CMV_CIS: Attagene CIS-FACTORIAL HepG2 Assay for human CMV (Internal Marker) (AID 2282928).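 Also: endpoint acts as a background internal control marker rather than a target.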 Particulars: HepG2 CMV promoter reporter, transcription factor profiling; actives raise or lower the signal. Put shortly: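 Bidirectional fits against DMSO are applied to reporter mRNA, read by RT-PCR with capillary electrophoresis, from HepG2 cells exposed 24 h. The endpoint serves as an internal CMV background marker within the cis-factorial reporter panel.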

The nature of experiment [4]: ATG_DR4_LXR_CIS: Attagene CIS-FACTORIAL HepG2 Assay for human Liver X Receptor (LXR), DR4 submotif (AID 2282929). Particulars: HepG2 Attagene DR4 cis-reporter, mRNA transcription; actives raise or lower the signal. An outline of the steps:
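HepG2, transient MRTU transfection, cis-element (DR4) promoter; 24 h compound exposure; total RNA → oligo(dT) RT → PCR → 6-FAM primer extension → HpaI cut → CE. Gain/loss vs DMSO, bidirectional fit.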

The target of experiment [5] is Aryl hydrocarbon receptor (Homo sapiens) (UniProt P35869). The experiment is described as follows: ATG_Ahr_CIS: Attagene CIS-FACTORIAL HepG2 Assay for human Aryl Hydrocarbon Receptor (Ahr) (AID 2282930). Particulars: HepG2 AhR cis-factorial reporter transcription; actives raise or lower the signal. An outline of the steps:
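HepG2 cells transiently transfected with cis-element-driven multiplexed reporter transcription units; endogenous transcription factor activity measured as reporter mRNA 24 h after dosing. RT-PCR, 6-FAM labelling, HpaI digestion, capillary electrophoresis; bidirectional fitting versus DMSO baseline.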

The nature of experiment [6]: ATG_AP_1_CIS: Attagene CIS-FACTORIAL HepG2 Assay for human Activator Protein 1 (AP-1) (AID 2282931). As to conditions: HepG2 Attagene cis-factorial AP-1 reporter mRNA; actives raise or lower the signal. An outline of the steps: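 Transient MRTU transfection of HepG2 → 24 h chemical treatment → RNA isolation, RT-PCR, 6-FAM labelling, HpaI digest → capillary electrophoresis. Fit: bidirectional, DMSO negative control.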

The nature of experiment [7]: ATG_AP_2_CIS: Attagene CIS-FACTORIAL HepG2 Assay for human Activator Protein 2 (AP-2) (AID 2282932). As to conditions: HepG2 AP-2 cis-reporter, Attagene transcription factor profiling; actives raise or lower the signal. An outline of the steps:
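Cells (HepG2) transfected with promoter-driven reporter constructs, treated 24 h. Total RNA reverse-transcribed, reporter cDNA PCR-amplified, FAM-labelled by primer extension, digested, resolved by capillary electrophoresis. Activity fitted both directions versus DMSO.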

Experiment [8] can be described thus: ATG_BRE_CIS: Attagene CIS-FACTORIAL HepG2 Assay for human Bone Morphogenetic Protein (BMP) Response Element (BRE) (AID 2282933). As to conditions: HepG2 BMP response element reporter, Attagene transcription factor profiling; actives raise or lower the signal. Put shortly: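 Fluorescence-labelled reporter cDNA fragments, separated by capillary electrophoresis, gave the signal for this component of a 52-readout multiplex. HepG2 cells were transfected, exposed to chemicals for 24 h, and compared with DMSO using bidirectional fitting.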

For experiment [9], the target named is Retinoic acid receptor alpha (Homo sapiens) (UniProt P10276). The experiment is described as follows: ATG_DR5_RAR_CIS: Attagene CIS-FACTORIAL HepG2 Assay for human Retinoic Acid Receptor Alpha (RARE), DR5 submotif (AID 2282934). As to conditions: HepG2 Attagene cis-factorial RARE DR5 reporter, mRNA; actives raise or lower the signal. Put shortly: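 HepG2 cells transiently transfected with multiplexed reporter units under cis (DR5 RARE) promoters, so endogenous transcription factor activity is measured. After 24 h compound exposure, reporter mRNA is quantified by RT-PCR with fluorescent labelling and capillary electrophoresis; bidirectional fitting versus DMSO.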

Experiment [10] deals with Transcription factor E2F1 (Homo sapiens) (UniProt Q01094). Kind of experiment: ATG_E2F_CIS: Attagene CIS-FACTORIAL HepG2 Assay for human E2F Transcription Factor 1 (AID 2282935). Particulars: HepG2 Attagene cis-reporter, E2F reporter RNA transcripts; actives raise or lower the signal. An outline of the steps:
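First, HepG2 cells were transfected with reporter transcription units. Next, they were dosed for 24 h. Then RNA was isolated, converted to cDNA, PCR-amplified, FAM-labeled, HpaI-digested and analyzed by capillary electrophoresis.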

Experiment [11] is described as follows: ATG_E_Box_CIS: Attagene CIS-FACTORIAL HepG2 Assay for human Enhancer Box (E-box) (AID 2282936). Particulars: HepG2 E-box cis-reporter transcription, actives raise or lower the signal. Put shortly: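 Endogenous transcription factor activity was sensed in human HepG2 liver cells through transfected cis-promoter reporter units. After 24 h of dosing, total RNA was reverse-transcribed and reporter cDNA resolved by capillary electrophoresis.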

Experiment [12] in a line: ATG_M_61_CIS: Attagene CIS-FACTORIAL HepG2 Assay for M61 Transcription Factor (Internal Marker) (AID 2282937). Particulars: HepG2 Attagene CIS-FACTORIAL M61 internal marker reporter; actives raise or lower the signal. Put shortly: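 Human liver HepG2, transient MRTU transfection (cis promoter elements), 24 h compound. Total RNA → oligo(dT) RT → PCR → FAM label → HpaI → CE. Internal background marker; bidirectional fitting, DMSO = baseline.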

Experiment [13] in a line: ATG_EGR_CIS: Attagene CIS-FACTORIAL HepG2 Assay for human Early Growth Response 1 (EGR1) (AID 2282938). Particulars: HepG2 Attagene CIS-FACTORIAL EGR reporter mRNA; actives raise or lower the signal. Put shortly: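 Transient transfection of human HepG2 with multiple cis-regulated reporter units, chemical exposure 24 h, total RNA isolated. Reverse transcription, PCR, fluorescent labelling and capillary electrophoresis quantify reporter transcripts; activity fitted bidirectionally against DMSO.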

Experiment [14] is described as follows: ATG_M_19_CIS: Attagene CIS-FACTORIAL HepG2 Assay for M19 Transcription Factor (Internal Marker) (AID 2282939). Particulars: HepG2 Attagene CIS-FACTORIAL M19 internal marker reporter; actives raise or lower the signal. An outline of the steps:
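HepG2, MRTU transient transfection, 24 h dosing. Total RNA → RT-PCR → 6-FAM primer extension → HpaI digest → CE fluorescence. Bidirectional curve fit, DMSO negative control.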

A short description of experiment [15]: ATG_Ets_CIS: Attagene CIS-FACTORIAL HepG2 Assay for human Erythroblast Transformation Specific (ETS) (AID 2282941). As to conditions: HepG2 ETS cis-reporter transcription, actives raise or lower the signal. Put shortly: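 Endogenous transcription factor activity read as reporter mRNA via RT-PCR and capillary electrophoresis, with gain or loss fitted bidirectionally against DMSO. Human HepG2 liver cells, transiently transfected CIS reporter constructs, 24 h exposure.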

Experiment [16] concerns the target Hepatocyte nuclear factor 3-beta (Homo sapiens) (UniProt Q9Y261). Kind of experiment: ATG_FoxA2_CIS: Attagene CIS-FACTORIAL HepG2 Assay for human Forkhead box A2 (FOXA2) (AID 2282942). As to conditions: HepG2 cis-reporter transcription factor activity, 24 h; actives raise or lower the signal. Put shortly:
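Transient MRTU transfection of HepG2 liver cells; 24 h treatment; total RNA → oligo(dT) RT → PCR → FAM primer extension → HpaI cut → CE. Bidirectional fit vs DMSO.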

Experiment [17] can be described thus: ATG_FoxO_CIS: Attagene CIS-FACTORIAL HepG2 Assay for human Forkhead box O (FoxO) (AID 2282943). Particulars: HepG2 Attagene cis-reporter, FoxO element, mRNA; actives raise or lower the signal. Put shortly: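 HepG2 cells transiently transfected with cis-promoter-driven multiple reporter transcription units; 24 h after chemical dosing, reporter mRNA quantified by RT-PCR, fluorescent primer extension, HpaI digestion and capillary electrophoresis. Bidirectional fitting versus DMSO baseline.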

Experiment [18] in a line: ATG_GATA_CIS: Attagene CIS-FACTORIAL HepG2 Assay for human GATA Binding Protein (AID 2282944). As to conditions: HepG2 GATA cis-element reporter, Attagene multiplex mRNA; actives raise or lower the signal. Put shortly: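 Cells: HepG2, transiently transfected with cis-regulated reporter transcription units. Exposure: 24 h. Detection: RT-PCR plus capillary electrophoresis of FAM-labeled fragments. Analysis: bidirectional, DMSO as baseline.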

The nature of experiment [19]: ATG_GLI_CIS: Attagene CIS-FACTORIAL HepG2 Assay for human Zinc Finger Protein GLI1 (AID 2282945). As to conditions: HepG2, Attagene cis-factorial reporter mRNA, GLI element; actives raise or lower the signal. Put shortly:
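HepG2 cells transiently transfected with cis-promoter multiplexed reporter units report endogenous transcription factor activity. After 24 h chemical exposure, reporter mRNA was quantified by RT-PCR, 6-FAM labelling, HpaI digestion and capillary electrophoresis, with bidirectional fitting against DMSO.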

In experiment [20] the target is Bile acid receptor (Homo sapiens) (UniProt Q96RI1). Kind of experiment: ATG_IR1_CIS: Attagene CIS-FACTORIAL HepG2 Assay for human Nuclear Receptor Subfamily 1 Group H Member 4 (NR1H4), IR1 submotif (AID 2282946). As to conditions: IR1 reporter transcription, actives raise or lower the signal. Put shortly:
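Readout: reporter transcript levels by RT-PCR with fluorescent capillary electrophoresis, from HepG2 cells transiently transfected with multiplexed cis-regulated reporters and dosed 24 h. Gain- or loss-of-signal fitted versus DMSO negative control.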

The source made the active and inactive calls. The calls were made as follows: active = hit-call score of the fitted dose curve at least 0.9, where 1 is the maximum; inactive = score below 0.9.

A word on the AC50: it is the midpoint of the concentration-response curve, whichever way the signal moves.

Chain of Transcription factor E2F1 (Homo sapiens) (Q01094 whole entry, looked up): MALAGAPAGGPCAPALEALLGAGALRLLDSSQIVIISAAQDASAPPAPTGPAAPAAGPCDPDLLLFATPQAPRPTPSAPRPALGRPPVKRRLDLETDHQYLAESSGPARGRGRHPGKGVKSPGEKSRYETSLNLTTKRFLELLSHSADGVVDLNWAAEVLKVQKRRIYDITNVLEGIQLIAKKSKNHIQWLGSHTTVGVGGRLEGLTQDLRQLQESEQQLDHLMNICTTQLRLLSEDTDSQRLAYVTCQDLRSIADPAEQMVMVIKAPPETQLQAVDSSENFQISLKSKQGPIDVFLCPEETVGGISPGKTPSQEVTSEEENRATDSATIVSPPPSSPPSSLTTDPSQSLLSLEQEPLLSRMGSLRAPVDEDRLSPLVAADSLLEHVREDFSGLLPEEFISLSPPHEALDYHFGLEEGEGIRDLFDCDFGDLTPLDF
Chain of Hepatocyte nuclear factor 3-beta (Homo sapiens) (Q9Y261 whole entry, looked up): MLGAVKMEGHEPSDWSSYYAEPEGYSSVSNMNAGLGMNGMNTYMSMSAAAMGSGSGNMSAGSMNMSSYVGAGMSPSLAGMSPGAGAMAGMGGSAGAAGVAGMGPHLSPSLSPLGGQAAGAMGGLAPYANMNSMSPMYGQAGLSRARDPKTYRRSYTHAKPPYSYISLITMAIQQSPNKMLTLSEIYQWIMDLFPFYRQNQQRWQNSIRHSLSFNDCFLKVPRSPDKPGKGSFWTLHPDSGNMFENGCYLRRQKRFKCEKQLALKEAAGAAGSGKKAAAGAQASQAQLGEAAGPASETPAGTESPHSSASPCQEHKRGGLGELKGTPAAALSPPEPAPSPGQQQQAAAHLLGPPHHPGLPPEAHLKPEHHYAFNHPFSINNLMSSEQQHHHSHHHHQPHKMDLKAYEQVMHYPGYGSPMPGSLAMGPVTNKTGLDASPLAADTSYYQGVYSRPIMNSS
Chain of Retinoic acid receptor alpha (Homo sapiens) (P10276 whole entry, looked up): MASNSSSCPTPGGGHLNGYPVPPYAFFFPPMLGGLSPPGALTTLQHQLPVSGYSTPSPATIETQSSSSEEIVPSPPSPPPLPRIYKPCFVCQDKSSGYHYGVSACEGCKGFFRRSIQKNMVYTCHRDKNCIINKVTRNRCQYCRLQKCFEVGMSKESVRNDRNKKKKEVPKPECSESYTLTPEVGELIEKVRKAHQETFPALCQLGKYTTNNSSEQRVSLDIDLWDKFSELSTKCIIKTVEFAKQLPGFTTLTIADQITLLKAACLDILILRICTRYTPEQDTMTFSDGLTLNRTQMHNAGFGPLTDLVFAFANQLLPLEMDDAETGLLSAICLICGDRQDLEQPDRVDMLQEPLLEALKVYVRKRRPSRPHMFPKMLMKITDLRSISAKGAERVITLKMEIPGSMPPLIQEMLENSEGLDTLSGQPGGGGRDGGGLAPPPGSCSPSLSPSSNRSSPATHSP
Chain of CCAAT/enhancer-binding protein beta (Homo sapiens) (P17676 whole entry, looked up): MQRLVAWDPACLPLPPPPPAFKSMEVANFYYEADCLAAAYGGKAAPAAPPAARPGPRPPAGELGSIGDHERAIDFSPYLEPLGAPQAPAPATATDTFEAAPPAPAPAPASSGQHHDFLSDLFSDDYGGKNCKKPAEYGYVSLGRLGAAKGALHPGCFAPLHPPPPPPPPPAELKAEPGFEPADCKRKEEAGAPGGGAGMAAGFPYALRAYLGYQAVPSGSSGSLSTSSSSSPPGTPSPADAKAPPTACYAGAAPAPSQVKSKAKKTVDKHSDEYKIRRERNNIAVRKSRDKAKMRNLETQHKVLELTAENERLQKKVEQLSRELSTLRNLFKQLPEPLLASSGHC
Chain of Aryl hydrocarbon receptor (Homo sapiens) (P35869 whole entry, looked up): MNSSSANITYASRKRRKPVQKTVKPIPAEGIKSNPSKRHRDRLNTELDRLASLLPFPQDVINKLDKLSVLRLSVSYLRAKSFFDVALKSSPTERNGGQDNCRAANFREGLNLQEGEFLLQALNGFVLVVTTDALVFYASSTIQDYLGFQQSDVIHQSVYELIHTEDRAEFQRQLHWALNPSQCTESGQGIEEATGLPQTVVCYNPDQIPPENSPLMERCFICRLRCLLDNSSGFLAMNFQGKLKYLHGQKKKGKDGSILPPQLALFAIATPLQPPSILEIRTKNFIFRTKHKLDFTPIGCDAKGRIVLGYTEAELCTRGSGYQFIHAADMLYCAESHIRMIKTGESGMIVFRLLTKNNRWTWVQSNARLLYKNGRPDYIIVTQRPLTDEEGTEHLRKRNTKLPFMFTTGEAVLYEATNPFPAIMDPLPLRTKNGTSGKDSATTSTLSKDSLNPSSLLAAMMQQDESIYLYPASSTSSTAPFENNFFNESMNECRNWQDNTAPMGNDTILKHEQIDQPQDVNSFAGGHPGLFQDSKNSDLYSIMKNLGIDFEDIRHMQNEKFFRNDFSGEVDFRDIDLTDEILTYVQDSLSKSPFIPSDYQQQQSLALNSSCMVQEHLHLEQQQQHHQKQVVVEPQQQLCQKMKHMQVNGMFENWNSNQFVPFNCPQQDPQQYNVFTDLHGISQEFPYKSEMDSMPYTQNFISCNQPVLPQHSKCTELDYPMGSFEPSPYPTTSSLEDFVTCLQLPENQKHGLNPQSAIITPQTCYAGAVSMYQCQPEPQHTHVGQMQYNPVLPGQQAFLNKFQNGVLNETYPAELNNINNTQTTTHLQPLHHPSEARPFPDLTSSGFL
Chain of Bile acid receptor (Homo sapiens) (Q96RI1 whole entry, looked up): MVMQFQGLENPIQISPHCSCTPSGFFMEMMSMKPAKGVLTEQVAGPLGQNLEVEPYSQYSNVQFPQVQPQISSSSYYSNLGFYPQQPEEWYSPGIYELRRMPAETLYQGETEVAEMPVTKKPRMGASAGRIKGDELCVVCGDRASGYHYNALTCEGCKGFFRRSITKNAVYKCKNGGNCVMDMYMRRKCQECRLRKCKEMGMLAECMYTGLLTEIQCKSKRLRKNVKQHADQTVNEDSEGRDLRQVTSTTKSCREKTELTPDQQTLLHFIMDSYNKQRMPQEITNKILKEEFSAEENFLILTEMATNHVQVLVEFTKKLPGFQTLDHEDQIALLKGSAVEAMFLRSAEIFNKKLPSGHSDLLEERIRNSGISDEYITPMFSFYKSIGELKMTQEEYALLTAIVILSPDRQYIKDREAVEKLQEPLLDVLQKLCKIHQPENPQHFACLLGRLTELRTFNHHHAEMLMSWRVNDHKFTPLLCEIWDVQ

On to `CC1(C)O[C@@H]2[C@@H](CO[C@@]3(COS(N)(=O)=O)OC(C)(C)O[C@@H]23)O1`, for which the compound was classed as inactive in experiment [1], in [2], in experiment [3], in [4], in experiment [5] and in experiment [6]. Also, the call in experiment [7], in experiment [8], in experiment [9], in [10], in experiment [11] and in [12] was inactive. In addition, the outcome in [13], in experiment [14], in [15], in experiment [16], in experiment [17] and in [18] was inactive. Besides, the outcome in experiment [19] was inactive.

For the compound `O=C1OC(=O)c2c(Br)c(Br)c(Br)c(Br)c21`, the result in experiment [1], in experiment [2], in experiment [3], in experiment [4], in experiment [5] and in experiment [6] was inactive. For the same compound, the compound was called inactive in experiment [7], in [8], in experiment [9], in experiment [10], in experiment [11] and in [12]. Moreover, the call in experiment [13], in [14], in [15], in experiment [16], in [18] and in experiment [19] was inactive. Besides, the AC50 in [17] is 165 µM (active).

`O=C1c2ccccc2C(=O)c2c(O)ccc(O)c21`: the compound was classed as inactive in [1], in experiment [2], in experiment [4], in [6], in experiment [7] and in [8]. Also, the compound was classed as inactive in experiment [9], in experiment [10], in experiment [12], in experiment [13], in [14] and in experiment [15]. Further, the call in experiment [16], in experiment [17], in experiment [18], in [19] and in [20] was inactive. The AC50 was 3.02 µM (active) in experiment [3], 0.296 µM (active) in experiment [5] and 3.7 µM (active) in [11].

Turning to `O=C1OC2(c3ccccc31)c1ccc(O)c(Br)c1Oc1c2ccc(O)c1Br`, the outcome in experiment [1], in [2], in experiment [3], in experiment [4], in [6] and in experiment [7] was inactive. Also, the call in experiment [8], in [9], in experiment [10], in experiment [11], in experiment [12] and in experiment [13] was inactive. For the same compound, the compound was called inactive in [14], in experiment [15], in experiment [16], in [17], in [18] and in experiment [19]. Further, the compound was classed as inactive in [20]. Further, the AC50 in experiment [5] is 56.6 µM (active).
